HT1080 IDH1KD tx = qHTS for induction of synthetic lethality in tumor cells producing 2HG: qHTS for the HT-1080-IDH1KD cell line | HT-1080 IDH1 knockdown viability, ATP luminescence, 48 h | Potency, µM (titrated, usually from 46.1 µM), inactives show at the top dose activity, negative = toxicity, most hits filed as cytotoxic | 360,000 tested, 2% active;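 also: potency is read from the fitted curve at half-maximal effect; 0% = DMSO wells and -100% = cell-free medium wells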
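Knockdown cells (IDH1KD HT-1080) received compounds 2 h after plating at 750 cells/well and were kept 48 h at 37 °C in 5% FBS RPMI. A CellTiter-Glo luminescence read gave % activity for curve fitting.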
ELG1 repair inh = qHTS screen for small molecules that inhibit ELG1-dependent DNA repair in human embryonic kidney (HEK293T) cells expressing luciferase-tagged ELG1. HEK293T ELG1-luciferase reporter, luminescence, 16 h; DNA damage induced by 5-fluorouridine. Potency, µM (titrated, usually from 46.1 µM), inactives show at the top dose activity change, negative = inhibition, actives largely listed as inhibitors. 330,000 tested, 2.3% active; also: potency is read from the fitted curve at half-maximal effect; nearly all actives have a fitted effect of over 55% in size
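Luminescence from the luciferase reporter, measured 30 min after ONE-Glo reagent at room temperature, was the read-out. Beforehand, 2,000 cells per well were exposed for 16 hr at 37 °C to 5-fluorouridine together with compound or vehicle.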
DT40 TDP1 CPT = qHTS for Inhibitors of human tyrosyl-DNA phosphodiesterase 1 (TDP1): qHTS in cells in presence of CPT | chicken DT40 Tdp1-/-;hTDP1 cells + 20 nM CPT, ATP luminescence, 48 h | Potency, µM (series often up to 46.2 µM), inactives show at the highest dose activity change, negative = growth inhibition, usual class: inhibitors | 420,000 tested, 12% active | AID 686979, 2013; also: potency is read from the fitted curve at half-maximal effect; nearly all actives have a fitted effect of over 55% in size
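Chicken DT40 Tdp1-/- cells complemented with human TDP1, 400 cells/well, exposed to compounds plus 20 nM camptothecin for at least 48 h at 37 C; viability read as ATP content by CellTiter-Glo luminescence.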
HT1080NT lethal = qHTS for induction of synthetic lethality in tumor cells producing 2HG: qHTS for the HT-1080-NT fibrosarcoma cell line | HT-1080-NT fibrosarcoma viability, CellTiter-Glo ATP luminescence, 48 h | Potency, µM (series often up to 46.1 µM), inactives show at the highest dose activity, negative = less viability, hits mostly cytotoxic | 360,000 tested, 1.6% active;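 also: NT is the 2HG producing partner of a matched IDH1 knockdown line; potency is read from the fitted curve at half-maximal effect; 0% = DMSO-treated cells and -100% = media-only wells without cells; nearly all actives have a fitted effect of over 55% in size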
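Viability of the 2HG-overproducing fibrosarcoma line after 48 hours of compound exposure at 37 degrees C was determined by luminescence with CellTiter-Glo, and concentration-effect curves were then fitted and categorized.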
IL1B secr inh = qHTS for Inhibitors of Inflammasome Signaling: IL-1-beta AlphaLISA Primary Screen | THP-1 LPS/ATP IL-1B secretion, AlphaLISA, 16 h; stronger effect = lower value | activity change, % at 57.5 µM | 360,000 tested, 4.7% active | AID 743279, 2014; in the data active = activity change below about -50%; inconclusive = mostly about -30% to -49%
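Secreted IL-1B measured by AlphaLISA bead assay after 16 h compound exposure of THP-1 cells; compounds (final up to 57.5 uM) added 1 h before LPS (250 ng/mL) and ATP (1.25 mM) stimulation; lower signal means less secretion.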
DT40 TDP1 no CPT = qHTS for Inhibitors of human tyrosyl-DNA phosphodiesterase 1 (TDP1): qHTS in cells in absence of CPT | DT40 Tdp1-/- hTDP1 cells, no CPT, ATP luminescence, 48 h | Potency, µM (highest dose often 46.2 µM), without a hit: at the top dose activity change, negative = growth inhibition, usual class: inhibitors | 420,000 tested, 15% active | AID 686978, 2013; also: potency is read from the fitted curve at half-maximal effect; nearly all actives have a fitted effect of over 55% in size
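DT40 Tdp1-/-;hTDP1 cells, no CPT (DMSO vehicle only), 400 cells/well; compounds pin-transferred; ≥48 hr, 37 °C; CellTiter-Glo 30 min RT dark, luminescence read.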
Numbers without * were called inactive. This is a sample that favours compounds with a hit; in the whole collection about 19% have one here. Unless noted, calls follow the shape of the dose curve; as a rule, active = well fitted curve in the direction sought with a large enough effect; inconclusive = small, poorly fitted or top-dose-only effect, or another doubt; inactive = no such curve, though single readings can be large; an effect the other way counts as inactive or inconclusive. Unless noted, % is scaled to controls: 0 for no effect and ±100 for the full control effect.

Cc1ccccc1NC(=O)/C(=C/c1ccco1)c1ccccc1 was read as HT1080 IDH1KD tx -2%, ELG1 repair inh 0%, DT40 TDP1 CPT 23µM*, HT1080NT lethal 0%, IL1B secr inh -11 and DT40 TDP1 no CPT 12µM*.
`COc1ccc(CC(=O)N/N=C(\C)c2cccnc2)cc1` gave HT1080 IDH1KD tx 8%, ELG1 repair inh inconclusive, DT40 TDP1 CPT -9%, HT1080NT lethal 11%, IL1B secr inh 3 and DT40 TDP1 no CPT 22%.
For COc1ccc(-c2cnc3c(NC=O)cc(-c4cc(OC)c(OC)c(OC)c4)cn23)cc1OC the results were HT1080 IDH1KD tx inconclusive, DT40 TDP1 CPT 6.5µM*, HT1080NT lethal inconclusive, IL1B secr inh -28 and DT40 TDP1 no CPT 5.2µM*.
Screening CCCCCC(=O)N1C[C@H](n2cc(COC(=O)c3ccccc3)nn2)[C@@H](O)C[C@@H]1c1ccc(OC)cc1 returned HT1080 IDH1KD tx -18%, DT40 TDP1 CPT 21µM*, HT1080NT lethal inconclusive, IL1B secr inh -4 and DT40 TDP1 no CPT inconclusive.
`Nc1ccccc1Sc1nc2ccccc2[nH]1` gave HT1080 IDH1KD tx -14%, ELG1 repair inh inconclusive, DT40 TDP1 CPT 13µM*, HT1080NT lethal -16%, IL1B secr inh 27 and DT40 TDP1 no CPT 15µM*.
Screening CN(c1ccccc1)S(=O)(=O)c1cccc(C(=O)NNC(=O)c2ccccc2)c1 returned HT1080 IDH1KD tx -21%, ELG1 repair inh inconclusive, DT40 TDP1 CPT 16µM*, HT1080NT lethal -11%, IL1B secr inh 14 and DT40 TDP1 no CPT 16µM*.
Screening NC(=O)c1nnsc1-c1ccco1 returned HT1080 IDH1KD tx 1%, DT40 TDP1 CPT -6%, HT1080NT lethal -1%, IL1B secr inh -12 and DT40 TDP1 no CPT -18%.
Cc1nc(N2CCCC2)c2c(C(=O)Nc3cccc(C)c3C)c(C)oc2n1 was read as DT40 TDP1 CPT 2% and DT40 TDP1 no CPT -13%.
Screening CN(CC(=O)Nc1ccc(F)c(F)c1F)C(=O)CCN1C(=O)C2CCCCC2C1=O (centres undefined) returned HT1080 IDH1KD tx 0%, ELG1 repair inh 0%, DT40 TDP1 CPT -9%, HT1080NT lethal 10%, IL1B secr inh 12 and DT40 TDP1 no CPT inconclusive.
Cc1cccc(C)c1N1CC(c2nc3ccccc3n2CC(=O)OC(C)C)CC1=O (centres undefined) was read as DT40 TDP1 CPT inconclusive and DT40 TDP1 no CPT 16µM*.
For O=[N+]([O-])c1cccc(CN2CCC(Cc3ccccc3)CC2)c1 the results were HT1080 IDH1KD tx -14%, ELG1 repair inh 1%, DT40 TDP1 CPT 23µM*, HT1080NT lethal -8%, IL1B secr inh -2 and DT40 TDP1 no CPT -56%.
`CC(C)C[C@@H](CN1CCCC1CN1C(=S)NC[C@@H]1Cc1ccccc1)N1C[C@H](Cc2ccccc2)N(CC2CCCCC2)C1=S` (some centres undefined) gave HT1080 IDH1KD tx -2%, DT40 TDP1 CPT inconclusive, HT1080NT lethal -11%, IL1B secr inh 0 and DT40 TDP1 no CPT inconclusive.
For COc1ccc(Cl)cc1C(=O)Nc1cccc(-c2ccc3nncn3n2)c1 the results were HT1080 IDH1KD tx 13%, ELG1 repair inh 5%, DT40 TDP1 CPT inconclusive, HT1080NT lethal 4%, IL1B secr inh -64* and DT40 TDP1 no CPT -19%.
For CCN(CC)CCNC(=O)c1c(C)oc2ncnc(N3CCOCC3)c12 the results were DT40 TDP1 CPT 5% and DT40 TDP1 no CPT -5%.
O=C(COC(=O)/C=C/c1ccccc1)NC1CCCCC1 was read as HT1080 IDH1KD tx 12%, ELG1 repair inh 9%, DT40 TDP1 CPT -3%, HT1080NT lethal 5%, IL1B secr inh -2 and DT40 TDP1 no CPT -4%.
CCNC(=S)N(Cc1ccccc1)Cc1nc2ccccc2c(=O)[nH]1 was read as HT1080 IDH1KD tx -3%, ELG1 repair inh -9%, DT40 TDP1 CPT 0%, HT1080NT lethal 0%, IL1B secr inh 9 and DT40 TDP1 no CPT -2%.
Screening O=C(Nc1ccc(S(=O)(=O)Nc2cnc3ccccc3n2)cc1)c1cc(F)c(F)cc1Cl returned HT1080 IDH1KD tx -15%, ELG1 repair inh -1%, DT40 TDP1 CPT inconclusive, HT1080NT lethal -17%, IL1B secr inh 45 and DT40 TDP1 no CPT inconclusive.
For O=C(c1ccc2c3c(cccc13)CC2)C1CCCN(Cc2cccnc2)C1 (centres undefined) the results were HT1080 IDH1KD tx -18%, ELG1 repair inh -23%, DT40 TDP1 CPT -20%, HT1080NT lethal -28%, IL1B secr inh -78* and DT40 TDP1 no CPT inconclusive.
`COc1cc2oc(=O)cc(CN3CCN(c4ccc(Cl)c(Cl)c4)CC3)c2cc1Cl` gave HT1080 IDH1KD tx 10%, DT40 TDP1 CPT -3%, HT1080NT lethal 2%, IL1B secr inh 25 and DT40 TDP1 no CPT -26%.
CCOc1ccc(CNC(=O)C2CCN(c3nn4c(=O)cc(C)nc4s3)CC2)cc1 was read as HT1080 IDH1KD tx -6%, ELG1 repair inh -6%, DT40 TDP1 CPT inconclusive, HT1080NT lethal -8%, IL1B secr inh -4 and DT40 TDP1 no CPT -9%.
`Cc1ccc(C(=O)NN(C)c2nc3ccccc3nc2C(F)(F)F)cc1` gave HT1080 IDH1KD tx inconclusive, ELG1 repair inh -13%, DT40 TDP1 CPT 4.6µM*, HT1080NT lethal inconclusive, IL1B secr inh 58 and DT40 TDP1 no CPT 3.7µM*.
Screening CC(=O)Nc1ccc(S(=O)(=O)NCCc2csc3nc(-c4ccc(Cl)cc4)nn23)cc1 returned DT40 TDP1 CPT 21µM* and DT40 TDP1 no CPT 16µM*.
Screening CCOC(=O)C1CCCN(C(=O)c2ccc(-c3ccccc3)cc2)CC1 (centres undefined) returned HT1080 IDH1KD tx 0%, DT40 TDP1 CPT 16µM*, HT1080NT lethal 5%, IL1B secr inh 4 and DT40 TDP1 no CPT inconclusive.
Cc1c(C(=O)N(Cc2cccc(Br)c2)C2CCS(=O)(=O)C2)oc2ccccc12 (centres undefined) was read as HT1080 IDH1KD tx inconclusive, ELG1 repair inh inconclusive, DT40 TDP1 CPT inconclusive, HT1080NT lethal -23%, IL1B secr inh -14 and DT40 TDP1 no CPT 21µM*.
Screening Cc1onc(-c2c(F)cccc2Cl)c1C(=O)Nc1nnc(C(F)(F)F)s1 returned HT1080 IDH1KD tx inconclusive, ELG1 repair inh -18%, DT40 TDP1 CPT 12µM*, HT1080NT lethal inconclusive, IL1B secr inh inconclusive and DT40 TDP1 no CPT 15µM*.
